Assay outcomes from PubChem.
Cycloheximide cs: counter-screen for Shiga toxin inhibitors: cycloheximide protein synthesis inhibition; 300,000 tested, 12% active; AID 2314; cell reporter, cycloheximide protein synthesis inhibition counterscreen; max response, %; in the data active means max response mostly above about 13%, no sharp cut-off; inactive means mostly below about 14%; further: read at 38.3 µM for the half of the compounds with a filed dose; 0% is about no effect
Shiga inhibitor: blocks Shiga toxin action in Vero cells; Vero cells, Shiga toxin protein synthesis inhibition reporter; inhibition, % at 38.7 µM; 290,000 tested, 9.2% active; in the data active means inhibition mostly above about 28%, no sharp cut-off; inactive means mostly below about 43%; further: 0% is about no effect
MARV entry inh: blocks Marburg virus binding to or entry into cells | Marburg virus pseudotyped entry inhibition, cell reporter | Potency, µM (highest dose often 37.8 µM), inactives show at the top dose activity change, negative = inhibition, hits mostly inhibitors | 300,000 tested, 1.8% active | AID 540276; calls by dose curve; tested in HEK293 cells; further: potency means the concentration at half of the fitted maximal effect; on the % scale 0 is the no-effect control and ±100 the full control effect
Lassa entry inh: Lassa virus entry inhibition; 300,000 tested, 1.2% active; Potency, µM (titrated, usually from 37.9 µM), for the others: at the top dose activity change, negative = inhibition, hits mostly inhibitors; Lassa virus pseudotype entry inhibition, cell reporter; AID 540256; calls by dose curve; tested in HEK293 cells; further: potency means the concentration at half of the fitted maximal effect; on the % scale 0 is the no-effect control and ±100 the full control effect; nearly all actives have a fitted effect of over 50% in size
Pf growth 48h: P. falciparum growth inhibition at 48 hours (one generation); 310,000 tested, 5.9% active; Potency, µM (highest dose often 28.7 µM), without a hit: at the top dose activity change, negative = inhibition, usual class: inhibitors; P. falciparum luciferase growth in erythrocytes, 48 h; AID 504832; further: potency means the concentration at half of the fitted maximal effect; on the % scale 0 is the no-effect control and ±100 the full control effect
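A one-generation exposure of luciferase-tagged malaria parasites in RPMI 1640/Albumax erythrocyte culture, 37 C and 5% CO2. Inhibition is inferred from decreased luminescence after adding detection reagent.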
Pf growth 96h: inhibits malaria parasite growth, 96 h | 320,000 tested, 6.9% active | P. falciparum luciferase reporter growth, 96 h | Potency, µM (top dose mostly 28.7 µM), for the others: at the top dose activity change, negative = inhibition, usual class: inhibitors | AID 504834; further: potency means the concentration at half of the fitted maximal effect; on the % scale 0 is the no-effect control and ±100 the full control effect
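Cell-based qHTS: luciferase-tagged P. falciparum in erythrocytes (2% hematocrit, 0.05% parasitemia final) incubated with compounds for 96 hours, 37 C, 5% CO2; luciferase detection reagent then added and luminescence measured.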
Starred values were filed as active, the others as inactive; ? = inconclusive; . = no result given; + = active, no number; ! = a repeat was not active; [ ] = another dose, or the depositor's remark. An excerpt weighted towards active compounds, which were near 19% of everything screened. Unless noted, the call rests on the fitted dose curve; in most records, active means well fitted inhibition curve with a large enough effect; inconclusive means small, poorly fitted or top-dose-only effect, or another doubt; inactive means no such curve, though single readings can be large or run the other way.

SMILES | Cycloheximide cs | Shiga inhibitor | MARV entry inh | Lassa entry inh | Pf growth 48h | Pf growth 96h
COc1ccc(-c2cc(C(=O)NCc3ccc(F)cc3)no2)cc1 | . | . | -12%[46.1 µM] | ? | . | .
Cc1csc(Nc2ccccc2)n1 | 23* | 44* | 9%[46.1 µM] | 37% | 62% | 76%
COc1cccc2c1C(=O)c1c(O)c3c(c(O)c1C2=O)C[C@@](O)(C(=O)CO)C[C@@H]3OC1C[C@@H](N)[C@H](O)[C@H](C)O1 (stereo partly specified) | 1 | 18 | . | . | . | .
Oc1ccccc1-c1cc(-c2ccccc2)no1 | 47* | + | ? | ? | -43% | 117%
C[C@]12CC[C@H](OS(=O)(=O)O)CC1=CC[C@@H]1[C@@H]2CC[C@]2(C)C(=O)CC[C@@H]12 | . | . | . | . | -26% | -1%
Cc1noc(NS(=O)(=O)c2ccc(NC(=O)c3cc(-c4ccccc4Cl)nc4ccccc34)cc2)c1C | -3 | -2 | . | . | 0% | ?
Cc1nc(-c2ccc(C(=O)Nc3cccc(F)c3)cc2)cs1 | 17* | 18* | 5µM* | ? | 176% | -6%
COc1cc(-c2nnc(SCC3(c4ccc(Br)cc4)OCCO3)o2)cc(OC)c1OC | -4 | -8 | ? | ? | 10µM* | 13µM*
CC(Cc1cccs1)NC(=O)Nc1ccccc1 (stereo unspecified) | 14 | 64* | 20% | 9% | 42% | 2.9µM*
Cc1ccc(NC(=O)CSc2nc3ccccc3c(=O)n2CCC(=O)NC2CCCCC2)cc1C | . | . | . | 15%[46.1 µM] | . | .
C[C@]12C=CC(=O)N[C@@H]1CC[C@@H]1C2CC[C@]2(C)C(C(=O)Nc3cc(C(F)(F)F)ccc3C(F)(F)F)CC[C@@H]12 (stereo partly specified) | . | . | . | . | 4.8µM* | 3.4µM*
Cc1ccc(O)c(N=CC2=C(O)c3ccccc3C2=O)c1 | 33* | 109* | ? | ? | ? | 64%
N#Cc1ccccc1Sc1ccccc1C(=O)OCC(N)=O | 2 | 21 | ? | -8% | 5% | 23%
C1CCC(Nc2nnnn2C2CCCCC2)CC1 | -4 | 20 | -2%[46.1 µM] | 0% | 21% | 6%
Oc1ccc(/C=N/Nc2nccnc2Cl)c(O)c1 | 49* | 124* | ? | ? | . | ?
CCc1ccc(N2C(=O)CSC23C(=O)N(Cc2ccc(C)cc2)c2ccccc23)cc1 (stereo unspecified) | . | . | . | -4%[46.1 µM] | . | .
NC(=O)C1CCCN(C(=O)c2cccc(S(=O)(=O)N(Cc3ccccc3)c3ccccc3)c2)C1 (stereo unspecified) | . | . | 1% | -14% | ? | ?
O=C(CN(Cc1ccco1)C(=O)Cn1nnc(-c2ccc(F)cc2)n1)NC1CCCC1 | -5 | -22 | -4% | -10% | 4% | .
CCOc1ccc(NC(=O)c2ccc(-c3csc(C)n3)cc2)cc1 | 8 | 11 | 7% | 5% | -1% | -1%
Cc1ccccc1C(=O)Nc1nnc(-c2ccco2)o1 | 33* | 57* | 27%[46.1 µM] | ? | ? | ?
Cc1ccc(S(=O)(=O)N2CCC(Oc3cccc(C(F)(F)F)c3)CC2)cc1 | -9 | -4 | . | . | 2% | 2.3µM*
COCCN=C1N[C@@H](c2cccc(C(F)(F)F)c2)C(C(=O)OC)=C(C)N1Cc1ccccc1 | 0 | -4 | . | . | ? | 4.7µM*
Cc1nc2ccc(NC(=O)c3ccc(Cl)c(S(=O)(=O)N(C)c4ccccc4)c3)cc2s1 | -3 | -4 | ? | ? | 0% | ?
O=C(Oc1ccc(Cl)c2cccnc12)N1CCOCC1 | -2 | -9 | 1% | -1% | 20% | ?
O=C(Nc1cccnc1)c1cc(-c2ccc3c(c2)OCO3)on1 | 30* | 89* | ? | ? | 20% | 163%
SMILES | Cycloheximide cs | Shiga inhibitor | MARV entry inh | Lassa entry inh | Pf growth 48h | Pf growth 96h
COc1ccccc1NC(=O)C1=C(C)Nc2nc(CCCO)nn2C1c1cccnc1 (stereo unspecified) | -2 | 4 | ? | -2% | 20% | 5.2µM*
COc1ccc2nc(NC(=O)c3nc(SCc4ccc(F)cc4)ncc3Cl)sc2c1 | . | . | 9%[46.1 µM] | 1%[46.1 µM] | . | .
CCOC(=O)C1(CC2CC2)CCN(Cc2cc(Cl)c(O)c(OC)c2)CC1 | 3 | 3 | ? | ? | ? | 0.37µM*
COc1cc(/C=N/NC(=O)c2ccc3nc[nH]c3c2)cc(OC)c1OC | -3 | -7 | 5%[46.1 µM] | -1% | ? | ?
Cc1nc(N2CCc3ccccc3C2)[nH]c(=O)c1Cc1ccccc1 | 8 | 7 | 19%[46.1 µM] | 9%[46.1 µM] | 0% | ?
Oc1ccccc1-c1ccccc1 | . | . | . | . | -8% | -5%
COc1ccc(OCCn2cc(/C=C(\C#N)C(=O)NCc3ccco3)c3ccccc32)cc1 | 8 | 0 | 21% | 0% | 10% | 0%
CN(C(=O)Nc1ccccc1)C1CCCCC1 | 14 | 67 | 7% | 17% | 35% | 40%
Cc1ccccc1-c1csc(N)n1 | . | . | 5%[46.1 µM] | -63%[46.1 µM] | . | .
Cc1cccc(NC(=O)CSCc2cc(=O)n3c(C)csc3n2)c1C | -4 | -8 | . | . | 6% | -1%
O=c1[nH]c(=S)n(C2CC2)c(O)c1C=NCc1cccnc1 | -2 | 6 | 11%[46.1 µM] | 5%[46.1 µM] | 1% | 12%
Cc1ccc(S(=O)(=O)Nc2cccc(-c3cn4cccc(C)c4n3)c2)c(C)c1 | . | . | -12%[46.1 µM] | -24%[46.1 µM] | . | .
O=C(NC1CCCCC1)C(c1ccccc1)N(Cc1ccco1)C(=O)c1csnn1 (stereo unspecified) | 1 | -6 | ? | -5% | -19% | 5%
O=C(COCc1cc(-c2ccc3c(c2)OCO3)on1)Nc1cccnc1 | 12 | 3 | -1%[46.1 µM] | -1%[46.1 µM] | 10% | -11%
COc1ccc(OCCn2cc(/C=N/NC(=O)c3ccncc3)c3ccccc32)cc1 | 25 | -29 | ? | -4% | 42% | -7%
Cc1cccc(C(=O)Nc2sc3c(c2C#N)CCCCC3)c1 | 44* | 85* | ? | ? | 459% | 13%
Cc1nnc(NC(=O)CN2C(=O)c3ccccc3S2(=O)=O)s1 | -4 | -27 | ? | -7% | . | .
COCCNC(=O)CSc1nc2ccc(N3CCOCC3)cc2c(=O)n1Cc1ccc(OC)cc1 | 28* | 54 | 3% | -26% | -7% | ?
Cc1ccc(S(=O)(=O)N2CCC(=O)N(C(COCc3cccc(Cl)c3)C(C)C)CC2)cc1 (stereo unspecified) | -4 | -19 | 4% | -11% | 15µM* | 10µM*
Cc1cc(N2C(=O)CCC2=O)n(-c2ccccc2)n1 | -1 | -7 | 6% | 2% | 4% | 10µM*
Cc1cc(C)c(C#N)c(SCc2cn3ccccc3n2)n1 | 15* | 33 | 19% | 16% | 15% | ?
CCn1c(N)[n+](CC(=O)Nc2ccc(SC(F)F)cc2)c2ccccc21 | -4 | -3 | 4.5µM* | ? | 8.3µM* | 2.9µM*
N#CC1=C(N)SC(N)=C(C#N)C1c1c(Cl)cccc1Cl | -3 | -10 | -2% | -3% | -3% | 63%
O=C(Nc1nc2ccccc2[nH]1)c1ccc(Cl)cc1 | 8 | 18 | ? | 2.5µM* | -19% | -71%
C=C1c2ccc(C)cc2NC(=O)N1c1ccccc1 | 2 | 11 | 16% | 8% | ? | -9%
O=c1ccn(Cc2ccccc2)cc1 | -4 | -6 | . | . | 44% | 64%
